rTrxR1 inhibitor = rat TrxR1 inhibition. hit rate 1% among 390,000. AID 588453. Potency, µM (doses to about 114 µM), for the others: top-dose activity change, negative = inhibition, hits mostly inhibitors. recombinant rTrxR1, NADPH fluorescence consumption, selenite substrate; note: % is set by controls: 0 for no effect and ±100 for the full control effect; nearly all actives have a fitted effect of over 65% in size
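Rat TrxR1 (90 nM in the dispensed reagent) was pre-reduced with 400 uM NADPH for 5 min at room temperature, then incubated with compound for 15 min. After 400 uM selenite was added, NADPH fluorescence (Ex 340/Em 450 nm) was followed for 8 min.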
GALK inh = inhibitors of human galactokinase | P51570 | Purified GALK, Kinase-Glo residual ATP luminescence | Potency, µM (titrated, usually from 57.5 µM), without a hit: top-dose activity change, negative = inhibition, actives largely listed as inhibitors | hit rate 0.007% among 270,000 | AID 1868; note: % is set by controls: 0 for no effect and ±100 for the full control effect
Target sequence (P51570 whole entry, looked up): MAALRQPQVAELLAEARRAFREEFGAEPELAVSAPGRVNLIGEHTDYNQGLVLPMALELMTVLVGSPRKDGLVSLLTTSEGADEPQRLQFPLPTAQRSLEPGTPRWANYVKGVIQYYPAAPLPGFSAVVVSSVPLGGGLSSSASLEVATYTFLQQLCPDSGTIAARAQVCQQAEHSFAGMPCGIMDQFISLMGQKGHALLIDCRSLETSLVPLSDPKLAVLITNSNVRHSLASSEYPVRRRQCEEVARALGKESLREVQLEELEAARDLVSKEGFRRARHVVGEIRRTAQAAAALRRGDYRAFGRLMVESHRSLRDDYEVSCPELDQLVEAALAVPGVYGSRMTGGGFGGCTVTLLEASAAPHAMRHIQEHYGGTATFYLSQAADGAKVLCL
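Galactose (100 uM) and ATP (35 uM) were turned over by 5 nM GALK for 1 h at RT. Kinase-Glo Plus then converted the remaining ATP into a luminescent signal.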
A549 viability = A549 cytotoxicity, counter-screen for Nrf2 inhibitors | hit rate 0.16% among 390,000 | A549 ARE-Fluc cells, CellTiter-Fluor viability, 18-24 h | AID 504648 | Potency, µM (doses to about 46 µM), inactives show at the highest dose activity change, negative = cytotoxicity, actives largely listed as inhibitors; note: % is set by controls: 0 for no effect and ±100 for the full control effect
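A549 ARE_Fluc cells in 5% FBS OPTI-MEM were exposed to compounds in concentration-response for 18-24 h at 37 deg C. Viability was read by CellTiter-Fluor fluorescence (Ex 405/Em 525) after 30 min, before the luciferase read.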
Nrf2 ARE act = activators of Nrf2 (ARE) signaling; AREc32 ARE-luciferase reporter (MCF7-derived line), luminescence, 24 h; Potency, µM (doses to about 46.1 µM), inactives show top-dose activation, most hits filed as activators; hit rate 0.31% among 410,000; note: % of control where 0% means no effect; nearly all actives have a fitted effect of over 65% in size
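Steps: seed AREc32_Fluc cells (1000/well, 5% FBS OPTI-MEM); incubate overnight at 37 deg C; add 23 nL compound; incubate 24 hr; add Steady-Glo; hold 30 min RT; read luminescence.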
Nrf2 inh = Nrf2 pathway inhibition. A549 ARE-Fluc reporter, luciferase luminescence, 18-24 h. Potency, µM (titrated, usually from 46 µM), inactives show at the top dose activity change, negative = inhibition, hits mostly inhibitors. hit rate 2.1% among 360,000; note: % is set by controls: 0 for no effect and ±100 for the full control effect; nearly all actives have a fitted effect of over 60% in size
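A549 ARE_Fluc cells (5000/well, 5% FBS OPTI-MEM) pre-incubated 2 h, then treated with compounds 18-24 h at 37C/5% CO2 in concentration-response. CellTiter-Fluor viability read first; BugLite luciferase luminescence after 15 min at room temperature gives Nrf2 activity.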
TrxR1 substrate = rat thioredoxin reductase 1 substrate activity; purified TrxR1 substrate turnover, NADPH consumption readout; Potency, µM (series often up to 114 µM), without a hit: at the top dose activity change, negative = substrate turnover; hit rate 0.01% among 390,000; note: % is set by controls: 0 for no effect and ±100 for the full control effect; nearly all actives have a fitted effect of over 50% in size
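Rat TrxR1, dispensed at 90 nM, was prereduced with 400 uM NADPH (final) for 5 min at ~22 deg C, then incubated with compound 15 min before 400 uM selenite. A first-read NADPH fluorescence drop versus no-compound background flagged substrates.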
The depositor's hits bear a star; ? = inconclusive; · = not tested or not shown; ! = not confirmed by another sample; [ ] = dose if it differs, or a comment. A selection: hits, their analogues and other compounds. The true share with any hit is near 3%. Calls come from the whole dose curve; as a rule, active = well fitted curve in the direction sought with a large enough effect; inconclusive = small, poorly fitted or top-dose-only effect, or another doubt; inactive = no such curve, though single readings can be large; an effect the other way counts as inactive or inconclusive. Potency is the fitted concentration of half-maximal effect.

SMILES	rTrxR1 inhibitor	GALK inh	A549 viability	Nrf2 ARE act	Nrf2 inh	TrxR1 substrate
Cc1cc(Br)ccc1NC(=O)c1sc2ncn(Cc3ccccc3Cl)c(=O)c2c1C	24.7%[57.1 µM]	·	-0.1%	0.2%	·	-0.2%[57.1 µM]
Cc1ccc(C)c(Cn2cc(S(=O)(=O)c3ccc(Cl)cc3)c(=O)c3cc(F)ccc32)c1	19.3%	·	9.9%	-0.8%	5.7%	5.0%
COc1ccc(-c2ccc3ncnc(NCC4CCCO4)c3c2)cc1OC (configuration not stated)	·	·	-12.7%	·	?	·
CCN1C(=O)C=CC1=O	10.6µM*!	·	·	·	·	-2.8%[57.1 µM]
C/C=C/C=C\C(=O)Nc1cccc(C2=NOC3(C2)C[C@@H](C(N)=O)N(C(=O)/C(C)=C/C)C3)c1 (some centres not stated)	11.2µM*	4.2%	-2.1%	-1.6%	3.4%	2.4%[57.1 µM]
O=C(NCc1ccc2c(c1)OCO2)c1nc(S(=O)(=O)Cc2ccccc2F)ncc1Cl	21.3%	-0.7%	0.5%	-3.2%	-15.3%	4.2%
CCN(CC)Cc1c(O)ccc2c1O/C(=C\C=C\c1ccccc1)C2=O	70.8µM*	1.0%	?	?	?	-13.4%
Cc1nn(-c2ccc(N3CCOCC3)nn2)c(C)c1CCC(=O)NCc1ccc(OC(C)C)cc1	9.4%[57.1 µM]	·	5.7%	-1.0%	?	4.6%[57.1 µM]
Cc1ccc(S(=O)(=O)N2CCN(c3ccc(C(F)(F)F)cc3[N+](=O)[O-])CC2)cc1	23.9%[57.1 µM]	-1.4%	-19.8%	0.5%	16.4µM*	-11.7%
Cc1cccc(Nc2nc(N)nc(CCl)n2)c1	-3.5%[57.1 µM]	1.0%	-12.7%	14.1µM*	4.7%	-20.5%[57.1 µM]
COc1ccc(CNC(=O)c2c(N)n(CCCN3CCOCC3)c3nc4ccccc4nc23)cc1	-8.3%	-0.2%	·	-2.9%	16.4µM*	63.8%
CN(C)S(=O)(=O)c1cc(NC(=O)c2ccc(-n3ccnc3)c([N+](=O)[O-])c2)ccc1Cl	5.1%	-1.1%	-6.2%	2.8%	18.4µM*	-0.1%
CCn1c(SCC(=O)Nc2ccc3c(c2)c2ccccc2n3CC)nnc1-c1ccco1	2.82µM*	4.4%	-12.5%	0.7%	?	0.3%
CC(C)[C@H](NC(=O)c1ccc(Cl)cc1)C(=O)OCC(=O)N1CCN(c2ccccc2)CC1	31.6µM*	·	-1.2%	-0.2%	-11.9%	1.5%
CC1(c2nnc(-c3ccccc3)o2)CC(c2c(Cl)cccc2Cl)=NO1 (configuration not stated)	18.0%	·	-15.0%	0.0%	23.1µM*	-6.9%
O=C(CSc1ccc(-c2ccco2)nn1)c1ccccc1	28.2µM*	-0.3%	0.5%	17.7%	16.2%	-5.8%
COC(=O)c1scc(C)c1NC(=O)Nc1ccccc1	7.4%	0.3%	-6.9%	4.7%	·	-12.6%[57.1 µM]
O=C(NC(=S)Nc1ccccc1Cl)c1ccco1	?	6.7%	0.9%	12.6µM*	?	-1.2%
CCn1c(SCC(=O)NCc2ccco2)nnc1C1CCCC1	?	-0.6%	1.7%	-0.4%	-4.9%	-10.2%
O=C(O)COc1ccc2c(c1)O/C(=C\c1ccco1)C2=O	44.7µM*	·	?	2.6%	10.9%	-1.2%
CCc1cccc(C)c1NC(=O)CCCSc1nc2ccccc2s1	-17.8%	1.6%	-0.1%	2.6%	?	-15.5%
CCOC(=O)C1(Cc2cccc(OC)c2)CCCN(C(=O)c2cc(CC(C)C)[nH]n2)C1 (configuration not stated)	2.5%	3.6%	-4.8%	3.2%	?	-5.5%
CN1CCCC2(CCCN(Cc3nc(Cc4cccc(C(F)(F)F)c4)no3)C2)C1 (configuration not stated)	1.1%	-3.7%	0.9%	5.4%	8.8%	-3.2%
CCC(COC(=O)c1ccccc1)Oc1cc(NCc2ccccc2)c2ncn(C(C)C)c2c1 (configuration not stated)	-2.7%	·	16.4µM*	-5.1%	23.1µM*	-11.8%
CC(=O)NN1C(=O)/C(=C/c2ccc(Br)o2)SC1=S	25.1µM*	-1.4%	?	?	?	-6.1%[57.1 µM]
SMILES	rTrxR1 inhibitor	GALK inh	A549 viability	Nrf2 ARE act	Nrf2 inh	TrxR1 substrate
Cc1ccc(CNC(=O)c2ccc(CSCc3ccccc3Cl)o2)cc1	13.9%[57.1 µM]	·	2.7%	0.9%	·	1.8%[57.1 µM]
O=C(Nc1nc(-c2ccccn2)cs1)c1ccc(F)c(S(=O)(=O)N2CCOCC2)c1	?	·	?	2.8%	8.2µM*	-3.6%
CC(C)Sc1nc2sc3c(c2c(=O)n1-c1ccccc1)CCCC3	6.1%	·	6.9%	-0.1%	-3.7%	-1.6%
COc1ccc(N2N=NN(C(C)C)C2=C(Cl)c2nnnn2-c2ccc(OC)cc2)cc1	-67.9%[57.1 µM]	·	-3.4%	15.8µM*	23.7%	-7.1%[11.4 µM]
COc1cccc(NC(=O)Cn2nc(Cc3cccnc3)c3ccccc3c2=O)c1	12.6%[57.1 µM]	2.0%	17.1%	-0.9%	-0.9%	7.0%[57.1 µM]
O=C(NCCc1c[nH]c2ccccc12)C(=O)NCC1OCCN1S(=O)(=O)c1ccccc1 (configuration not stated)	9.9%	-3.7%	4.7%	2.3%	?	-2.1%
CC(=O)n1nc(-c2cccnc2)nc1NCc1ccc(F)cc1	14.7%	·	1.0%	-1.2%	8.3%	0.8%
O=C(/C=C/c1ccccc1)NNC(=O)c1cccc(Cl)c1	23.8%	-0.9%	-6.0%	-0.4%	-0.3%	8.2%
N#Cc1ccc(NC(=O)Nc2ccc(Cl)cc2)cc1	10.0%[57.1 µM]	1.2%	?	2.2%	18.4µM*	-6.5%
Cc1cccc(NC(=O)C2CCN(S(=O)(=O)c3ccc4ccccc4c3)CC2)n1	-2.7%	·	-13.5%	2.9%	16.4µM*	-4.8%
O=c1cc(Br)c(O)c(Br)cc1Br	3.16µM*	·	?	?	9.3%	-3.1%
Cc1cc(NS(=O)(=O)c2ccc(NC(=O)c3ccccc3F)cc2)nc(C)n1	10.6%	·	-13.8%	-0.2%	-26.0%	3.3%
O=C1CN(C(=O)COC(=O)/C=C/c2ccco2)c2ccccc2N1	-22.5%	0.5%	0.8%	12.6µM*	0.0%	3.6%[57.1 µM]
O=C(O)CCc1ccc(-c2ccccc2)n1-c1ccc(C(=O)O)cc1	79.4µM*	2.9%	1.7%	0.6%	0.2%	5.0%
Cc1ccc(NS(=O)(=O)c2ccc3c(c2)CCO3)cc1C	·	·	-1.2%	·	?	·
Cc1oc(-c2ccccc2)nc1CNC(=O)NC1CCCCC1	3.7%[57.1 µM]	·	2.4%	-0.2%	·	-1.8%[57.1 µM]
